Experimental data taken from PubChem BioAssay (NCI).
This is part of a sample that, as a whole, favours compounds with a hit. Of some 83,000 tested, about 20% had one in any assay.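 Assay: single dose, 48 h. Readout: percent growth (0 = no net growth; negative = cell death). Active: <10.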 A number with no mark means an inactive call. Calls of active or inactive are those of the source.

system: TK-10 renal; test: NCI-60 one-dose screen, 48 h (100 = growth as untreated, 0 = no growth, -100 = all killed); details: 10 µM unless noted
Protocol: Growth inhibition of the TK-10 human tumor cell line is measured as a screen for anti-cancer activity. Cells are grown in 96 well plates and exposed to the test compound for 48 hours. Compounds are tested at a single concentration, which is 10^-5 M for most compounds. The reported endpoint is percent growth (GI% or GIPRCNT), where numbers from 0 - 100% represent growth inhibition, and numbers from -100% - 0 represent cell death. For example, a value of 40 represents 60% growth inhibition. A value of 0 means no net growth occurred over the course of the experiment. A value of -40 indicates 40% of cells at the beginning of the experiment died by the end of the experiment. A value of -100 means all cells are dead at the end of the experiment.
NCI-60 Human Tumor Cell Lines Screen was performed using the standard one-dose NCI protocol, which is described in more detail at https://dtp.cancer.gov/discovery_development/nci-60/default.htm.
Compounds with GIPRCNT values below 10 were considered active. Activity score was based on GIPRCNT using the following formula: […]
Score is 0 for GIPRCNT values of 100 or above, 50 for GIPRCNT values of 0, and 100 for GIPRCNT values of -100.

| SMILES | growth |
| --- | --- |
| COc1ccc2[nH]cc(-c3nc(N)nnc3-c3cn(C)c4ccc(Br)cc34)c2c1 | 54.3% |
| Cc1ccc(S(=O)(=O)c2nc(-c3ccc(F)cc3)oc2S(C)(=O)=O)cc1 | 93.1% |
| N#Cc1c(-c2cccs2)c(C#N)c(=O)n(Cc2nc3ccccc3[nH]2)c1N | 152% |
| Cn1cc(-c2nnc(N)nc2-c2c[nH]c3ccc(Br)cc23)c2cc(Br)ccc21 | 78.7% |
| CCN(CC)c1ccc(/C=N/NC(=O)c2ccc(NS(C)(=O)=O)cc2)cc1 | 48.3% |
| CCOP(=O)(OCC)OC[C@]12CCC(C)(C)CC1C1=CC[C@@H]3[C@@]4(C)CCCNC(C)(C)[C@@H]4CC[C@@]3(C)[C@]1(C)CC2 (stereo not given in full) | 90.4% |
| CC1=C(C)C(=O)C(Nc2cccc(C(=O)OC(C)(C)C)c2)=CC1=O | 125% |
| C#Cc1nc(/C=C/C(=O)NO)cs1 | 43% |
| O=c1nc(Nc2ccc([N+](=O)[O-])cc2O)sc2ccccc12 | 82% |
| Cc1ccc2c(n1)C(=O)C(Cl)=C(Nc1ccc(C#N)cc1)C2=O | 104% |
| CN1CCN(c2ccc(Nc3nc(NCCCNS(=O)(=O)c4ccc(C(F)(F)F)cc4)c4sccc4n3)cc2)CC1 | -34.4% (active) |
| O=C1Nc2ccccc2/C1=C/c1ccc(OCC(=O)c2ccccc2)cc1 | 125% |
| CN1CCN(Cc2ccc(NC(=O)c3cncc(C#Cc4cnc5ccc(NCCO)nn45)c3)cc2C(F)(F)F)CC1 | -16.3% (active) |
| CN1CCN(Cc2ccc(NC(=O)c3cncc(C#Cc4cnc5ccc(N)nn45)c3)cc2C(F)(F)F)CC1 | 40.4% |
| CN1CCN(c2ccc(Nc3nc(NCCCNS(=O)(=O)c4cccc5ccccc45)c4sccc4n3)cc2)CC1 | -40.6% (active) |
| O=C(CSc1nc2ccccc2c(=O)n1-c1ccc(Cl)c(Cl)c1)Nc1ccc(S(=O)(=O)Nc2ccc(Cl)nn2)cc1 | 118% |
| CN1CCN(Cc2ccc(NC(=O)c3cncc(C#Cc4cnc5ccc(O[C@@H]6CCOC6)nn45)c3)cc2C(F)(F)F)CC1 | -83.5% (active) |
| Clc1cccc(/C=N/Nc2nc(N/N=C/c3cccc(Cl)c3)nc(N3CCCCC3)n2)c1 | 106% |
| CC1=C(C)C(=O)C(Nc2cccc(C)c2)=C(Br)C1=O | 152% |
| COc1ccccc1N1CCN(C2=C(Cl)C(=O)c3ncccc3C2=O)CC1 | 148% |

| SMILES | growth |
| --- | --- |
| CC(=O)OC[C@@]12Oc3c(cccc3-c3ccc(O)c4c3O[C@]3(COC(C)=O)C(=C4O)C(=O)C[C@H](C)[C@@H]3OC(C)=O)C(O)=C1C(=O)C[C@H](C)[C@@H]2OC(C)=O | 9.84% (active) |
| CCN(CC)CCOc1ccc(C(=C(C)Cc2ccc(OC)cc2)c2ccc(OCCN(CC)CC)cc2)cc1 | 111% |
| Nc1ccc(Nc2ncnc3sc4c(c23)CCN(Cc2ccccc2)C4)cc1 | 134% |
| CN(C)S(=O)(=O)c1ccc(-c2nc(C(Cl)Cl)nc3cc(-c4ccc(F)cc4)nn23)cc1 | 29.5% |
| O=C(CCCCCCNC(=O)C(O)(O)C(F)(F)F)Nc1ncc(-c2ccc(Br)cc2)s1 | -20.2% (active) |
| COc1cc(-c2nc(-c3ccccc3)[nH]c2-c2ccnc(NCCCNS(=O)(=O)c3ccc(C)cc3)n2)ccc1F | 123% |
| C#CCOc1cccc(/C(N)=N/C(N)=N/c2nc3ccccc3s2)c1 | 148% |
| CC[C@]12CC(C(=O)OC)=C3Nc4ccccc4[C@@]34CCN(C14)[C@@H]1c3cc4c(cc3O[C@@H]1[C@H]2O)NC1=C(C(=O)OC)C[C@@]2(CC)C3N(CC[C@@]143)C[C@H]1O[C@H]12 (stereo not given in full) | 6.66% (active) |
| C/C(=C(\c1ccc(O)cc1)c1ccc(OCCN2CCCCCC2)cc1)c1ccc(Cl)cc1 | -95.2% (active) |
| c1ccc(-c2cn3c(-c4c[nH]c5ccccc45)csc3n2)cc1 | 148% |
| NCCNC(=O)c1cccc(COc2ccccc2NC(=O)c2cc(Cl)c(Cl)[nH]2)c1 | 94.2% |
| COc1ccc(C(=O)c2c(N)c(C#N)cn2-c2ccc(Cl)cc2Cl)cc1 | 105% |
| O=C(Nc1ccc(Cl)c(C(F)(F)F)c1)Nc1ccc2c(ccn2C(=O)c2cccc(F)c2)c1 | 45.9% |
| C=C(C)[C@@H]1CC[C@]2(C(=O)N3CCN(C)CC3)CC[C@]3(C)[C@H](CC[C@@H]4[C@@]5(C)CC[C@H](OP(=O)(OCC)OCC)C(C)(C)[C@@H]5CC[C@]43C)[C@@H]12 | 108% |
| Cc1cc(NS(=O)(=O)c2ccc(NC(=O)CSc3nc4ccccc4c(=O)n3-c3ccccc3)cc2)no1 | 108% |
| C=C(C)[C@@H]1CC[C@]2(COCCCNCCCN)CC[C@]3(C)[C@H](CC[C@@H]4[C@@]5(C)CC[C@H](O)C(C)(C)[C@@H]5CC[C@]43C)[C@@H]12 | -85.5% (active) |
| O=c1c2cc(-c3ccc(F)cc3F)ccc2n(O)c(=O)n1-c1cccc(C(F)(F)F)c1 | 1.66% (active) |
| C#Cc1cc(OC)c(C(=O)Nc2ccc(F)cc2C(=O)Nc2cccc(S(=O)(=O)C(F)(F)F)c2)cn1 | 66.6% |
| CSc1ccc(C(=NNS(=O)(=O)c2ccc(C)cc2)c2ccc(Cl)cc2)cc1 | 104% |
| C[C@H]1OCC2(CCN(c3cnc(C(=O)Nc4cc(F)cc5cccnc45)cn3)CC2)[C@H]1N | 82.2% |
